In the assay the test system is P. falciparum stage V gametocytes. Details: BacTiter-Glo ATP luminescence viability of purified stage V gametocytes in 384-well plates, per cent inhibition versus DMSO. To be noted: 48 h, 5 µM, inhibitor.

Where two headings read alike, the source gives them in different places. Hit rate of the full screen: of about 13,000 compounds, about 3,200 (25%) showed an effect of 50% or more. Some of the results follow.

A word on the % Inhibition: it is the drop in the measured response relative to a control, in per cent. Take `CCC(=Cc1cccc([N+](=O)[O-])c1)C(=O)NCC1CCN(c2nc(N)c3cc(OC)c(OC)cc3n2)CC1.Cl` [TCMDC-138165]: the “% Inhibition” value was 19.29%.

In the case of `CC(CN)OCn1cnc2c(N)ncnc21` (centres unmarked) [TCMDC-137691], the “% Inhibition” value is given as 4.807%.

With `O=C(/C=C/c1ccc(Cl)c(Cl)c1)NCCCCCN1CCCC(C(=O)Nc2ccc(Cl)cc2)C1` (centres unmarked) [TCMDC-136118], the “% Inhibition” value came to -2.254%.

For `Cc1cccc2nc(-c3ccc(-c4cccc(CNCc5ccc(CN)cc5)c4)s3)[nH]c12.O=C(O)C(F)(F)F` [TCMDC-132812], the “% Inhibition” value came out at 115.3%.

Turning to `N#Cc1ccc(C(=O)Nc2cc(-c3cccc(O)c3)cc3[nH]ncc23)cc1` [TCMDC-134118], the “% Inhibition” value is 16.86%.

As to `CCCN1CCN(CC(O)CNC(=O)Nc2ccc(Br)cc2)CC1` (centres unmarked) [TCMDC-134638], the “% Inhibition” value is given as 9.49%.

For the molecule `COc1c(Br)cc(Br)cc1-c1ccc(CN2C3CCCC2CCC3)[nH]1` [TCMDC-138965], the “% Inhibition” value is recorded as -8.76%.

Consider `COc1ccc2[nH]c(C(=O)Nc3ccc4nc(-c5ccccc5)[nH]c4c3)cc2c1` [TCMDC-134305], for which the “% Inhibition” value is on record as -25.97%.

As for `Cc1cccc2nc(-c3cccc(-c4cccc(CNCc5cccc(N)c5)c4)c3)[nH]c12.O=C(O)C(F)(F)F` [TCMDC-132928], the “% Inhibition” value stood at 56.62%.

In the case of `Cc1cc(I)ccc1Nc1nc2nonc2nc1Nc1ccc(I)cc1C` [TCMDC-124083], the “% Inhibition” value turned out to be 56.47%.

Turning to `CCC(CO)NCC(O)Cn1c2ccc(Cl)cc2c2cc(Cl)ccc21` (centres unmarked) [TCMDC-125711], the “% Inhibition” value came out at 55%.

In the case of `CN1CCN(CCCN(Cc2cccc(-c3ccc(CNCc4ccc5c(c4)OCO5)cc3)c2)C(=O)Nc2ccccc2)CC1` [TCMDC-140596], the “% Inhibition” value is 57.54%.

Take `COc1cccc2cc(C(=O)N[C@@H](CC(C)C)C(=O)N[C@H](/C=N/NC(=O)Cc3cccnc3)CCc3ccccc3)oc12` [TCMDC-135634]: the “% Inhibition” value was -9.897%.

Take `CCCCN(CCCC)C(=Nc1cccc(Cl)c1Cl)Nc1ccc(C#N)cc1O` [TCMDC-140226]: the “% Inhibition” value is recorded as -14.17%.

With `O=C(Cn1c(CCc2cccc(F)c2F)nc(=O)c2ccccc21)N(Cc1ccc(-c2ccc(C(F)(F)F)cc2)cc1)C1CCN(C2CCOCC2)CC1` [TCMDC-136502], the “% Inhibition” value was 73.92%.

Turning to `CCc1cn2c3c(cc(C(=O)N[C@@H](Cc4ccccc4)[C@H](O)CNC4CCCCC4)cc13)N(CC)S(=O)(=O)CC2` [TCMDC-135572], the “% Inhibition” value is 99.29%.

`CN1CCC(NCc2cccc(-c3ccc(S(=O)(=O)NCc4ccccc4)c(F)c3)c2)CC1` [TCMDC-132219]: the “% Inhibition” value is 107.3%.

Take `O=C(/C=C/c1ccc(Cl)c(Cl)c1)NCCCCCCN1CCCN(C(=O)Nc2ccc(C(F)(F)F)cc2)CC1` [TCMDC-135937]: the “% Inhibition” value is on record as -27.04%.

With `CCCCCC(C)(C)NC[C@@H](O)[C@H](Cc1ccccc1)NC(=O)c1cc(NCC)cc(N2CCCC2=O)c1` [TCMDC-138912], the “% Inhibition” value amounted to 10.89%.

Turning to `Cc1nn(CC(O)Cn2c3ccc(Br)cc3c3cc(Br)ccc32)c(C)c1Br` (stereo not drawn) [TCMDC-124164], the “% Inhibition” value was 72.64%.

With `CCOC(=O)C1CCN(CCOc2cc(NC(=O)/C=C/c3ccccc3Cl)ccc2Br)CC1` [TCMDC-140963], the “% Inhibition” value was -16.5%.

In the case of `O=C(NCCN1CCC(NC(=O)c2ccc(-c3ccccn3)s2)CC1)c1cccc(C(F)(F)F)c1` [TCMDC-141952], the “% Inhibition” value is reported as 4.93%.

For the molecule `Cc1c(Cc2ccccc2Br)cnc2nc(N)nc(N)c12` [TCMDC-137244], the “% Inhibition” value is recorded as -16.64%.

For the molecule `CN(C)C(=O)c1ccc(CN(Cc2cccc(OC(C)(C)C)c2)Cc2ccc3c(c2)OCCO3)cc1` [TCMDC-136614], the “% Inhibition” value stood at 66.69%.

Regarding `Cc1cc(N[C@@H](Cc2ccccc2)C(=O)NCc2cccc(F)c2)nc(NCCc2ccccc2)n1` [TCMDC-134773], the “% Inhibition” value was 75.65%.

With `COc1ccc2c(c1)Sc1ccccc1C(N1CCN(CCO)CC1)C2` (centres unmarked) [TCMDC-139028], the “% Inhibition” value is -3.41%.

As to `Cc1ccc(NC(=O)Nc2ccc(Cl)c(C(F)(F)F)c2)cc1-c1ccc(C(=O)Nc2ccncc2)cc1` [TCMDC-133700], the “% Inhibition” value was -87.03%.

Take `COc1ccc(C(=O)CCC(=O)N(CCSC(C)(C)C)Cc2ccc(-c3ccc(CNCCc4ccc(S(C)(=O)=O)cc4)cn3)cc2)cc1F` [TCMDC-141517]: the “% Inhibition” value is 33.86%.

On to `CC1=C(C(=O)NC2CCC(CN3CCC(c4c[nH]c5ccccc45)CC3)CC2)Cc2ccccc21` (centres unmarked) [TCMDC-139765], for which the “% Inhibition” value (% Inhibition) was -59.52%.

With `O=C(C=C1c2ccccc2-c2ccccc21)NC1CCC(CN2CCC(c3c[nH]c4ccccc34)CC2)CC1` (centres unmarked) [TCMDC-139906], the “% Inhibition” value (% Inhibition) is given as -40.53%.

In the case of `Cc1cc2[nH]c(-c3ccc(C(=O)NCCCN4CCN(c5cccc(Cl)c5)CC4)cc3F)nc2cc1Cl` [TCMDC-140029], the “% Inhibition” value came to -4.793%.

As to `COc1ccc2nccc([C@@H](O)CN3CCC(NCCOc4ccccc4[N+](=O)[O-])CC3)c2c1` [TCMDC-140711], the “% Inhibition” value is listed as 39.45%.

Turning to `O=c1[nH]nc(-c2ccc(N3CCCC3)c([N+](=O)[O-])c2)c2ccccc12` [TCMDC-123666], the “% Inhibition” value stood at 91.56%.

On to `CC1=C(C(=O)NC2CCC(CN3CCC(c4c[nH]c5ccccc45)CC3)CC2)Cc2ccccc21` (centres unmarked) [TCMDC-139755], for which, for the setting “% Inhibition”, the “% Inhibition” value is 71.55%.

On to `O=C(C=C1c2ccccc2-c2ccccc21)NC1CCC(CN2CCC(c3c[nH]c4ccccc34)CC2)CC1` (centres unmarked) [TCMDC-139918], for which, where the note is “% Inhibition”, the “% Inhibition” value is given as -14.57%.

For the molecule `COc1ccc(CCNCCCCCNCCc2ccc(Cl)cc2)cc1OC` [TCMDC-131269], the “% Inhibition” value was 103.7%.

Consider `Cc1c(CN2CCC(N3CCC(C(=O)NC4CC4)CC3)CC2)[nH]c2c(Cl)cccc12` [TCMDC-124608], for which the “% Inhibition” value is reported as 11.69%.

In the case of `FC(F)(F)c1ccc2[nH]c(-c3ccc(-c4ccc(CNCc5cnn(-c6ccccc6)n5)cc4)cc3)nc2c1.O=C(O)C(F)(F)F` [TCMDC-132970], the “% Inhibition” value is recorded as -15.1%.

Regarding `O=C(/C=C/c1ccc(Cl)c(Cl)c1)NCCCCCN1CCC(c2cn[nH]c2-c2ccccc2)CC1` [TCMDC-139493], the “% Inhibition” value is -12.94%.

Take `COc1cc2c(c(OC)c1[N+](=O)[O-])C=CC1(O2)N(C)c2ccc([N+](=O)[O-])cc2C1(C)C` (centres unmarked) [TCMDC-124133]: the “% Inhibition” value stood at 52.65%.

For `N#Cc1ccc(NC2(C(=O)N3CCN(c4cccc(Cl)c4)CC3)CC2)c2ccccc12` [TCMDC-136618], the “% Inhibition” value is listed as -25.2%.

Source of the values: publication PMC4552634, “A New Set of Chemical Starting Points with Plasmodium falciparum Transmission-Blocking Potential for Antimalarial Drug Discovery” (PLoS ONE, 2015).
